From PubChem BioAssay come the findings set out here.

For the first experiment, the target named is PEG-3 (UniProt Q6IN02). Nature of the experiment: inhibition of PEG-3 promoter-driven reporter – cell-based, HeLa, luciferase, CREF/GAPDH counter-screen panel, dose response (AID 624167). To be noted: CREF/GAPDH counter-screens; HeLa PEG-Prom luciferase reporter, overnight, run 1, dose range 1, at 100 µM (top of the series) unless noted. Background: Counterscreens check selectivity or assay interference.
Chain of PEG-3 (Q6IN02 whole entry, looked up): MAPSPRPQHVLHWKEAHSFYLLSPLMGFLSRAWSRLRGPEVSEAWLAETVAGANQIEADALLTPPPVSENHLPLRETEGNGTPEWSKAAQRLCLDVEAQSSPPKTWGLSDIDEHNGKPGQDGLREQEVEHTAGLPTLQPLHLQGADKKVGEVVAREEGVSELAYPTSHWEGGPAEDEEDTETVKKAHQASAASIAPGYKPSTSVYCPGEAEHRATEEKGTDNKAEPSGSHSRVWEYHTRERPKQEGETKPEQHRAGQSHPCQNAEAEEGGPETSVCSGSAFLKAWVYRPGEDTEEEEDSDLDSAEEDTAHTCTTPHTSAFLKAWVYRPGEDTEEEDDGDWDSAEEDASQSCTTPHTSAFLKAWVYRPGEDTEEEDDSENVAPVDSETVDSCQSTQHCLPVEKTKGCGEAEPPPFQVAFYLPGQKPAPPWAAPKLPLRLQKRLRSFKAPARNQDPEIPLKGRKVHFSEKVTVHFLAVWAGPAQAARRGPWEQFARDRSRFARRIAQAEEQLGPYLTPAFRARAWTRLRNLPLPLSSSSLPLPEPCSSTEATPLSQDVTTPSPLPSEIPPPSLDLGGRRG
As to `Cc1c(OCC(=O)NC2CC(C)(C)NC(C)(C)C2)ccc2c1oc(=O)c1ccccc12`, the inhibition – broadly, the relative decrease from the control value, in per cent – was 98%.
On to `COc1cccc(C(=O)c2sc(NC(C)C)nc2N)c1`, for which the inhibition was 93.5%.
Still for that read-out and setting: the same measure for `CC1(C)CC(NC(=O)c2cccc(S(=O)(=O)N(Cc3ccccc3)c3ccccc3)c2)CC(C)(C)N1`: 101%; for `O=C(NC1CCCCC1)Sc1ccc(Cl)cc1`: 102%; for `COc1ccc(-c2nc3c(C(=O)NCCN(C)C)cccc3c3ccccc23)cc1`: 102%.
On the same count and under the same terms, then `COc1ccc(CC(=O)N(Cc2ccccc2)c2ccccc2)cc1S(=O)(=O)N1CCOCC1`, with 82.4%; and `Oc1[nH]c2ccc(Br)cc2c1N=NC(=S)Nc1ccc(F)cc1`, with 89.9%.

The next experiment addresses PEG-3 (UniProt Q6IN02). Described as above. The settings on record: CREF/GAPDH counter-screens; HeLa PEG-Prom luciferase reporter, overnight, run 2, dose range 1, at 100 µM (top of the series) unless noted.
Take `O/N=C(\c1ccc(Cl)cc1Cl)c1ncc(C(F)(F)F)cc1Cl`: the inhibition is 97.3%.
On the same count and under the same terms, the same measure for `CC(C)CC(N)c1csc(Nc2ccc(C(=O)c3ccccc3)cc2)n1` (configuration not stated): 101%; for `CC(C)c1ccc(/C=N/Nc2ccc(C(=O)O)cc2)cc1`: 84%.
Same read-out and setting: then `CCOc1ccc(Nc2c3ccccc3nc3ccccc23)cc1`, with 101%; and `CSc1ccc2c(c1)C(N1CCN(C)CC1)Cc1ccccc1S2` (configuration not stated), with 98.9%.
On the same count and under the same terms, then `CC1(C)CC(NCCN2CCN(C3=CC(=C(C#N)C#N)CC(C)(C)C3)CC2)=CC(=C(C#N)C#N)C1`, with 44%; and `COc1ccc(C23CC4CC(CC(C4)C2)C3)cc1C(=O)NCCN(C)C`, with 102%.
On to `Cc1cccc(CN2C(=O)/C(=C\c3ccc(C(=O)NCCN4CCOCC4)cc3)Sc3ccccc32)c1`, for which the inhibition amounted to 99.5%.
The same measure, in the same setting: then `CCCN(CC(=O)Nc1cc(Cl)cc(Cl)c1)CC(=O)Nc1ccc(F)c(F)c1F`, with 99%.
`CCCCCCSc1cc(-c2nc3ccc(C)cn3c2NCCCC)ccc1OC`: the inhibition stood at 101%.
